In PubChem BioAssay (NCATS):
Several values for one entry are separate records, joined by “and”; a condition that tells them apart may be missing. Equal values may be shown once. Records with an inconclusive call do not appear. A call without a number means that no potency is given here. Activity calls are given as the source filed them. Unless noted, calls come from the whole dose curve; as a rule, active = well fitted curve in the direction sought with a large enough effect; inconclusive = small, poorly fitted or top-dose-only effect, or another doubt; inactive = no such curve, though single readings can be large; an effect the other way counts as inactive or inconclusive.

What was measured:
[1] = molecular target: Cytochrome P450 2D6 (Homo sapiens) (UniProt P10635); test: qHTS Assay for Inhibitors and Substrates of Cytochrome P450 2D6 (AID 891); note: nearly all actives have a fitted effect of over 60% in size; note: potency is the fitted concentration of half-maximal effect
Method in brief: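 Luminescent read-out of luciferin formed by 5 nM human CYP2D6 demethylating 30 uM Luciferin-ME EGE (Km level) over 60 min at room temperature after NADPH regeneration addition. Data normalized to full inhibition by 1.43 uM quinidine.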

[2] = molecular target: Cytochrome P450 2C9 (Homo sapiens) (UniProt P11712); test: qHTS Assay for Inhibitors and Substrates of Cytochrome P450 2C9 (AID 883); note: nearly all actives have a fitted effect of over 60% in size; note: potency is the fitted concentration of half-maximal effect
Method in brief: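 A luminogenic readout tracked human CYP2C9 (10nM) converting deoxyluciferin (100uM, at KM) in 25mM KPO4 during 60 min at 37C with regenerated NADPH. Values normalized to 57uM sulphaphenazole as complete inhibition.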

[3] = qHTS Assay for Identification of Small Molecule Agonists for Hypoxia Response Element Signaling Pathway (AID 914; active = well fitted activation curve with a large enough effect in the signal ratio, with a control signal flat, not every such curve was filed as active; the % refers to the signal ratio); details: ME-180 (cervical carcinoma) HRE-bla reporter, beta-lactamase ratio, CoCl2, 17 h; activation: stronger effect = higher value
Method in brief: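 HRE-bla ME-180 cells with beta-lactamase reporter under hypoxia response element, compounds with EC50 CoCl2 for 17 hours at 37 C. CCF4 substrate, 460nm/530nm emission ratio gave %Activity; AC50 from titration series.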

[4] = Cytotoxicity counterscreen for NFkB agonists and antagonists (AID 624476);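 note: cells exposed to compound for 48 hours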
[5] = qHTS Assay for Identification of Small Molecule Agonists for NFkB Signaling Pathway. (AID 624478);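 note: compounds tested together with TNF alpha at its EC50 of 10 pM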
Method in brief: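 Activators were sought in reporter cells stimulated at the TNF alpha EC50 (10 pM final). Compound and cytokine were co-incubated 5 hours at 37 C before beta-lactamase substrate detection by dual-emission fluorescence.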

[6] = qHTS Assay for Identification of Small Molecule Antagonists for NFkB Signaling Pathway. (AID 624479; calls by dose curve;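 note: pathway stimulated with TNF alpha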)
[7] = molecular target: Guanine nucleotide-binding protein G(i) subunit alpha-1 (Homo sapiens) (UniProt P63096); test: qHTS Assay for Inhibitors of RGS12 GoLoco Motif Activity (Green Fluorophore) (AID 879);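 note: negative values mean loss of peptide binding seen as reduced polarization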
Method in brief: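 A drop in FITC polarization marked displacement of the FITC-tagged RGS12 GoLoco peptide (10 nM) from Gαi1 (50 nM). Compounds were incubated 10 min at room temperature in Tris pH 7.5 buffer containing 150 mM NaCl, 0.1 mM GDP and 0.05% NP40; unlabeled peptide titration served as control.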

[8] = qHTS Assay for Identification of Small Molecule Agonists for Thrombopoietin (TPO) Signaling Pathway (AID 917)
Method in brief: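 Stimulation at the TPO EC50 (26 pM final) was used to detect activators. Ba/F3 mouse cells bearing human TPO receptor and a luciferase reporter under the Glycoprotein IIb promoter were exposed to compounds for 24 hrs at 37 C.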

[9] = molecular target: Pyruvate kinase (Leishmania mexicana) (UniProt Q27686); test: qHTS Validation Assay for Inhibitors of Leishmania Mexicana Pyruvate Kinase (AID 945)
Method in brief: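 Eight-point qHTS titrations in triplicate, data normalized to DMSO neutral control. Reaction: 0.2 nM LmPYK E451W mutant, 0.5 mM PEP, 0.1 mM ADP, 7 mM MgCl2, pH 7.2, one hour at room temperature; luminescent ATP detection.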

[10] = molecular target: Pyruvate kinase PKM (Homo sapiens) (UniProt P14618); test: qHTS Assay for Activators of Human Muscle Pyruvate Kinase (AID 954; active = well fitted curve in the direction sought with a large enough effect, not every such curve was filed as active)
Method in brief: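 Screening used highly purified human pyruvate kinase M2 under submaximal activity, with PEP at its Km and ADP below Km. After an hour at room temperature, ATP was read by luciferase luminescence.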

[11] = molecular target: Alpha-galactosidase A (Homo sapiens) (UniProt P06280); test: Counterscreen for Glucocerebrosidase Inhibitors: qHTS Assay for Human alpha-Galactosidase at pH 4.5 (AID 992)
Method in brief: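 Each compound is preincubated briefly with 2 nM enzyme before substrate addition (80 uM); plates then sit 20 min at ambient temperature, are quenched with 1M NaOH/1M glycine, and read fluorometrically.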

[12] = molecular target: alpha-glucosidase (Oryza sativa, rice) (UniProt Q653V4); test: Counterscreen for Glucocerebrosidase Inhibitors: qHTS Assay for Rice alpha-Glucosidase at pH 5.0 (AID 997)
Method in brief: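 Endpoint fluorogenic assay at pH 5.0: compounds (0.7 nM to 77 uM) titrated against 4 nM rice enzyme and 400 uM 4-MU-alpha-glucoside for 20 min at room temperature; NaOH/glycine stop, read ex 365/em 440 nm, Hill-fitted AC50.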

[13] = molecular target: Estrogen receptor (Homo sapiens) (UniProt P03372); test: qHTS assay for small molecule antagonists of estrogen receptor alpha signaling (AID 588513; active = well fitted curve in the direction sought with a large enough effect in the signal ratio, with a control signal flat, not every such curve was filed as active; the % refers to the signal ratio)
Method in brief: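 ER-alpha-UAS-bla GripTite HEK 293 cells in 2% charcoal/dextran-treated FBS medium; compounds titrated (1:2, duplicate), then stimulated with 0.5 nM 17-beta-estradiol for 18 h at 37C. CCF4 beta-lactamase fluorescence; Hill-fit IC50 and efficacy.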

[14] = molecular target: Estrogen receptor (Homo sapiens) (UniProt P03372); test: qHTS assay for small molecule agonists of estrogen receptor alpha signaling (AID 588514; calls by dose curve; note: nearly all actives have a fitted effect of over 70% in size)
Method in brief: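 Efficacy is expressed against 20 nM 17-beta-estradiol (100%) and DMSO basal (0%); EC50 from Hill equation. Assay: beta-lactamase reporter in ER-alpha-UAS-bla HEK 293 cells, 18 h compound incubation, CCF4 detection.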

[15] = qHTS assay for small molecule antagonists of peroxisome proliferator-activated receptor delta signaling (AID 588535; active = well fitted inhibition curve with a large enough effect in the signal ratio, with a control signal flat, not every such curve was filed as active; the % refers to the signal ratio;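 for max response: cells co-treated with a PPAR-delta agonist as stimulator during compound exposure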); details: HEK293T PPARd-UAS-bla, beta-lactamase FRET ratio, 18 h; 460 nm channel
Method in brief: (§1)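 Inhibition of PPAR-delta response element-driven beta-lactamase expression is measured in HEK293T cells exposed to a compound titration series for 18 hrs at 37 C. Half-maximal inhibition comes from Hill equation fitting.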

[16] = molecular target: Peroxisome proliferator-activated receptor delta (Homo sapiens) (UniProt Q03181); test: as above
Method in brief: as §1

[17] = molecular target: Peroxisome proliferator-activated receptor gamma (Homo sapiens) (UniProt P37231); test: qHTS assay for small molecule agonists of peroxisome proliferator-activated receptor gamma signaling (AID 588536; active = well fitted curve in the direction sought with a large enough effect in the signal ratio, with a control signal flat, not every such curve was filed as active; the % refers to the signal ratio)
Method in brief: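 Using GeneBLAzer HEK293 cells, response was quantified by CCF4 fluorescence and normalized between basal DMSO (0%) and rosiglitazone 2 uM (100%); curves yielded half-maximal stimulation concentration and efficacy.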

[18] = molecular target: Peroxisome proliferator-activated receptor gamma (Homo sapiens) (UniProt P37231); test: qHTS assay for small molecule antagonists of peroxisome proliferator-activated receptor gamma signaling (AID 588537; active = well fitted inhibition curve with a large enough effect in the signal ratio, with a control signal flat, not every such curve was filed as active; the % refers to the signal ratio;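 note: reporter cells co-stimulated with 50 nM rosiglitazone agonist during compound treatment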)
Method in brief: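 Compounds are tested as concentration series for inhibition of rosiglitazone-driven (50 nM) reporter expression in GeneBLAzer PPAR-gamma-UAS-bla HEK293 cells. After 16 h at 37 C, CCF4 substrate is added for 2 h at room temperature and blue/green fluorescence is measured.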

[19] = molecular target: Vitamin D3 receptor (Homo sapiens) (UniProt P11473); test: qHTS assay for small molecule antagonists of vitamin D receptor signaling (AID 588541; calls by dose curve;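 note: receptor activated by calcitriol during compound treatment; series mostly up to about 77 µM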)
Method in brief: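 VDR-UAS-bla HEK293T cells (2000/well, 2% charcoal-stripped FBS) were treated with titrated compounds plus 1-alpha,25-dihydroxyvitamin D3 (50 nM or 3 nM final) for 16 h at 37 C. CCF4 beta-lactamase fluorescence was read; Hill fits gave IC50.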

[20] = molecular target: Vitamin D3 receptor (Homo sapiens) (UniProt P11473); test: qHTS assay for small molecule agonists of vitamin D receptor signaling (AID 588543; calls by dose curve)
Method in brief: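 VDR-UAS-bla HEK293T cells, 2000/well, 2% charcoal-stripped FBS; compound titration 16 h at 37 C; CCF4 beta-lactamase ratio read. Normalized to 50 nM 1-alpha,25-dihydroxyvitamin D3 (100%) and DMSO; Hill fit gives EC50, efficacy.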

Sequence of Cytochrome P450 2D6 (Homo sapiens) (P10635 whole entry, looked up): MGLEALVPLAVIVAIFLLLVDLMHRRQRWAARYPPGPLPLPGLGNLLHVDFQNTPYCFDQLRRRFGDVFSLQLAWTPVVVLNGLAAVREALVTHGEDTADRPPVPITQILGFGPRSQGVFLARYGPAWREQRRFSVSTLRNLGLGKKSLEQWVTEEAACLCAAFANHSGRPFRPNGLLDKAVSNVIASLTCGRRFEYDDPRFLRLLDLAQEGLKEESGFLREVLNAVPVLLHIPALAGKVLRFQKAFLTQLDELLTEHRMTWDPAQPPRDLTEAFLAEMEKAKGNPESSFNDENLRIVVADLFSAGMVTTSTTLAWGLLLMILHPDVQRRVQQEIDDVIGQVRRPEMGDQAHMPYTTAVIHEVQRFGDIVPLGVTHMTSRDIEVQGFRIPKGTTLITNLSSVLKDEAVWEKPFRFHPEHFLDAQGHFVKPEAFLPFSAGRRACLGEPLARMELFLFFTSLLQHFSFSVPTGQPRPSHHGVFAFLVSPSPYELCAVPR
Sequence of Cytochrome P450 2C9 (Homo sapiens) (P11712 whole entry, looked up): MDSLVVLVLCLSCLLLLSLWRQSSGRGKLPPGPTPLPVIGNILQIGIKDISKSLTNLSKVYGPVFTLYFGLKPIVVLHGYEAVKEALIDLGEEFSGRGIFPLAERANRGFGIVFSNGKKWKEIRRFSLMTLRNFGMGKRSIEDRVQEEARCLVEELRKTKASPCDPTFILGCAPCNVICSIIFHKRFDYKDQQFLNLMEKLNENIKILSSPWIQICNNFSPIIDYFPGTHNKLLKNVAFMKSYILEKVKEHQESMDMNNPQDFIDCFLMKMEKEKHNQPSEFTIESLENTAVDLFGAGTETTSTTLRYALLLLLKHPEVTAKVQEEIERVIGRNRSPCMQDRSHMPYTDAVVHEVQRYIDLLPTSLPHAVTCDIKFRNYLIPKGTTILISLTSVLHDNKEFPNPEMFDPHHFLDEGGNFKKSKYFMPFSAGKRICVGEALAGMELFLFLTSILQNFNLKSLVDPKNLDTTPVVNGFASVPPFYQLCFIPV
Sequence of Estrogen receptor (Homo sapiens) (P03372 whole entry, looked up): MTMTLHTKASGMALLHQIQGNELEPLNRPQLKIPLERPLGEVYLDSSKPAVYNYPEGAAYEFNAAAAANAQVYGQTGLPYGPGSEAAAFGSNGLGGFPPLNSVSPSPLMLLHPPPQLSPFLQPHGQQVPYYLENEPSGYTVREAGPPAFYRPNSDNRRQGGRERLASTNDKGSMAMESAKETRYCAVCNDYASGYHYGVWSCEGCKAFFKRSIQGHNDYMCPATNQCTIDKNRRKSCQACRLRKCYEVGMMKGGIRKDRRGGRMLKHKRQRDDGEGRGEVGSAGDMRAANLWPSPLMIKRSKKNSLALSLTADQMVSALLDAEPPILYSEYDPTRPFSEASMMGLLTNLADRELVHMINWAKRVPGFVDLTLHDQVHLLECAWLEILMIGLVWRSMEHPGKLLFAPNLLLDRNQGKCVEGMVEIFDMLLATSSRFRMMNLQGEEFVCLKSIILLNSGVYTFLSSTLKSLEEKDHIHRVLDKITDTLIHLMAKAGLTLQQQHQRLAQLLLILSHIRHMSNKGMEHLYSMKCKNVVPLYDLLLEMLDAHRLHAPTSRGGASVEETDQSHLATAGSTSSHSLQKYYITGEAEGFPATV
Sequence of Vitamin D3 receptor (Homo sapiens) (P11473 whole entry, looked up): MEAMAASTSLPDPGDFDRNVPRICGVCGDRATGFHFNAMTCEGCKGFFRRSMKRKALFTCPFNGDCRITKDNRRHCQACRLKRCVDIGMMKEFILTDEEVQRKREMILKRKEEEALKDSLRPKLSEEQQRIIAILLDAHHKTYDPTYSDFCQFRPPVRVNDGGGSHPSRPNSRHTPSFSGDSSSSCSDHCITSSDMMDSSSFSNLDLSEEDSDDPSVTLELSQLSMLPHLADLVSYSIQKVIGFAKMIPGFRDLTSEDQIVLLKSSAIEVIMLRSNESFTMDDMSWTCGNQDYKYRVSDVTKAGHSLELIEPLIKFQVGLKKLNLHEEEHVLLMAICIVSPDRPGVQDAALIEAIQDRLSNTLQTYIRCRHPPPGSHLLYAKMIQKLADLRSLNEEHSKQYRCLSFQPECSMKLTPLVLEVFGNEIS
Sequence of Peroxisome proliferator-activated receptor gamma (Homo sapiens) (P37231 whole entry, looked up): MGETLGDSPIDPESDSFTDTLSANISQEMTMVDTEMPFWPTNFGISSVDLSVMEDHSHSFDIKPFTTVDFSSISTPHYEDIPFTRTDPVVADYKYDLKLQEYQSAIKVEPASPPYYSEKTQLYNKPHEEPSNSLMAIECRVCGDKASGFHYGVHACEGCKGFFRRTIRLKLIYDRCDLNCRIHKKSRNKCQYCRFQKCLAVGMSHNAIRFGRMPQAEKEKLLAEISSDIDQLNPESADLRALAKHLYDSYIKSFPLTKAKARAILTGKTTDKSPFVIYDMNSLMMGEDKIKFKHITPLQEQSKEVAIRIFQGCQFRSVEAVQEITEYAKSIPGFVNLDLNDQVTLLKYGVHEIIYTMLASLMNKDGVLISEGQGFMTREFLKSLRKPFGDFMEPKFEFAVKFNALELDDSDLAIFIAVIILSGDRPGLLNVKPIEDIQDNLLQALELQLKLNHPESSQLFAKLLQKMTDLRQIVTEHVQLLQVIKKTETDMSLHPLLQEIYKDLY
Sequence of Alpha-galactosidase A (Homo sapiens) (P06280 whole entry, looked up): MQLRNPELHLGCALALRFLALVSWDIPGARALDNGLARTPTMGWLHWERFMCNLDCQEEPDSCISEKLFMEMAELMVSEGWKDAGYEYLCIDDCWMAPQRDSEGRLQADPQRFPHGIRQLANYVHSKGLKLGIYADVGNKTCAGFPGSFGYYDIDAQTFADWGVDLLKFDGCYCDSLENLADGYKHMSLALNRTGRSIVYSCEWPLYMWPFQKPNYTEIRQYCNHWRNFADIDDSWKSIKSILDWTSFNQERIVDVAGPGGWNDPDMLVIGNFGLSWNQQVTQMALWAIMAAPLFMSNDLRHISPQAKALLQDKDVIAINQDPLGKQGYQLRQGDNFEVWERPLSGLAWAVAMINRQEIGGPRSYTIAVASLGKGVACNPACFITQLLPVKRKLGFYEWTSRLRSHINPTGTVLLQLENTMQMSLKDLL
Sequence of Peroxisome proliferator-activated receptor delta (Homo sapiens) (Q03181 whole entry, looked up): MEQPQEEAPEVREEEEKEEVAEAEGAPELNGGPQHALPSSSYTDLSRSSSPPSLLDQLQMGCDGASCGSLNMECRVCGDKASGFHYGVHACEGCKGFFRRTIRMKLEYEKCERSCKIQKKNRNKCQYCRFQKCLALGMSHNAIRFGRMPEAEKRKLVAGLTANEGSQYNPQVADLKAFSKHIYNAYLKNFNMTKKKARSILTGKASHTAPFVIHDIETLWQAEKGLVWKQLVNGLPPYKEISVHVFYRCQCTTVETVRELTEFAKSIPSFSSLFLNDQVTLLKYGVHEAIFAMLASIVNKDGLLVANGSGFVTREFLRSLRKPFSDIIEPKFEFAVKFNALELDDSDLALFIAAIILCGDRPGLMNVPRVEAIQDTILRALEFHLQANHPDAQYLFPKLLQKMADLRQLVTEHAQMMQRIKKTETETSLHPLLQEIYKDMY
Sequence of Pyruvate kinase (Leishmania mexicana) (Q27686 2-499 E452W): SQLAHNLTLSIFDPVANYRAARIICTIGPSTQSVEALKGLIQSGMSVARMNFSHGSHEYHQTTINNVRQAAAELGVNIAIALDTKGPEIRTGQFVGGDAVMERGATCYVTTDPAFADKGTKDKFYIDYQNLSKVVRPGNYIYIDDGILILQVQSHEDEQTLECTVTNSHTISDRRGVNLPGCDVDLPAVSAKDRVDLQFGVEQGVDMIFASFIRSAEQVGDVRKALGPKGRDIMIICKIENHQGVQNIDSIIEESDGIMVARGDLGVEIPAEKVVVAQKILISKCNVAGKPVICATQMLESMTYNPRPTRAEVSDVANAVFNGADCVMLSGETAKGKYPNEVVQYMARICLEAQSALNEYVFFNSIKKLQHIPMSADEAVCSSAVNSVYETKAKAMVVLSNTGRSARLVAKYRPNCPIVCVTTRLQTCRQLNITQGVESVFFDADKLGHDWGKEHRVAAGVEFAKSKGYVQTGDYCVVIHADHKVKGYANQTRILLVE
Sequence of Guanine nucleotide-binding protein G(i) subunit alpha-1 (Homo sapiens) (P63096 whole entry, looked up): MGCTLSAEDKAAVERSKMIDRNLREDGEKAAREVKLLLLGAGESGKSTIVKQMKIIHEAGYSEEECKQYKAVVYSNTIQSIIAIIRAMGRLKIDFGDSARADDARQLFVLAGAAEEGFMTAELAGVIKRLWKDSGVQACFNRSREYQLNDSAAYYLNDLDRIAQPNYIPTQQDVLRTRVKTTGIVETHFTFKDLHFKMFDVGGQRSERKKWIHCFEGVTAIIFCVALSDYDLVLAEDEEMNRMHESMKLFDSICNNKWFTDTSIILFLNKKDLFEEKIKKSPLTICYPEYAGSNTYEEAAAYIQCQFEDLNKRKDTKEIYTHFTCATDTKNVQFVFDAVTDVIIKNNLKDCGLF
Sequence of Pyruvate kinase PKM (Homo sapiens) (P14618 whole entry, looked up): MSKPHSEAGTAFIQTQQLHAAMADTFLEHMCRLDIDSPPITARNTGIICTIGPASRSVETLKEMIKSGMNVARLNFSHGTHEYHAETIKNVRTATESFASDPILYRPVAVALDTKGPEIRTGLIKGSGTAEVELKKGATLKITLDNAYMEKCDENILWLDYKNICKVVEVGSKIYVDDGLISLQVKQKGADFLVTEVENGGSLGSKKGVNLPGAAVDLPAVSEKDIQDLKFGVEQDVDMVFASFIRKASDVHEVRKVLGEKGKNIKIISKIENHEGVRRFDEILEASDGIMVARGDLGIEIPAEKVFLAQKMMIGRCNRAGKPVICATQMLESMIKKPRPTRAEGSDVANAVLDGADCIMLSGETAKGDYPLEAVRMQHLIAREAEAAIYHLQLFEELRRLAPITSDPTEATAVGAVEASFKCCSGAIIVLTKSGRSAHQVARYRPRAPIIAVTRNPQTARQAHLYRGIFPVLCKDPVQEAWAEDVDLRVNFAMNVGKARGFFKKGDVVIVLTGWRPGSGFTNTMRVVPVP

O[C@@](CCN1CCCCC1)(c1ccccc1)[C@@H]1C[C@H]2C=C[C@@H]1C2
Potency [1]: 2000 nM (active)

CN(C/C=C\c1ccccc1)Cc1cccc2ccccc12
Potency [1]: 251 nM (active)

CN1CCC[C@@H](CC2c3ccccc3Sc3ccccc32)C1
Potency [1]: 316 nM (active)

CN1[C@H](CC(=O)c2ccccc2)CCC[C@H]1C[C@@H](O)c1ccccc1
Potency [2]: inactive

C[C@@]12C=CC(=O)C=C1CC[C@H]1[C@H]3CC[C@](O)(C(=O)CO)[C@]3(C)CC(=O)[C@@H]12
activation [3]: -13.5% (inactive)

COc1cccc(-c2nc(NCCc3c[nH]c4ccc(OC)cc34)c3ccccc3n2)c1
Potency [2]: 0.794 µM (active)

Cc1cc2ccc(=O)oc2cc1OC[C@@H](O)C(C)(C)O
Potency [2]: inactive
Potency [1]: inactive

O=c1cc(-c2cccc(O)c2)oc2cc(O)ccc12
Potency [2]: 25.1 µM (active)
Potency [1]: inactive

C=Cc1c(C)c2cc3nc(cc4[nH]c(cc5nc(cc1[nH]2)C(C)=C5CCC(=O)O)c(CCC(=O)OC)c4C)[C@@]1(C)C3=CC=C(C(=O)OC)[C@H]1C(=O)OC (tested in a mixture with another compound)
Potency [2]: 1.26 µM (active)

NCCC(=O)N[C@@H](Cc1cnc[nH]1)C(=O)O
Potency [2]: inactive
Potency [1]: inactive

CCC(C)(C)C(=O)O[C@@H]1C[C@H](C)C=C2C=C[C@H](C)[C@@H](CC[C@H]3C[C@@H](O)CC(=O)O3)[C@H]21
outcome [4]: inactive
outcome [5]: inactive
outcome [6]: inactive

COc1cc2ccc(=O)oc2c(O)c1O
Potency [1]: inactive

C/C(=C\CNc1ncnc2nc[nH]c12)CO
Potency [2]: inactive

CC/C=C\C[C@H]1C(=O)CC[C@@H]1CC(=O)O
Potency [2]: inactive

COc1ccc2c(c1)N(C[C@@H](C)CN(C)C)c1ccccc1S2
activation [3]: -28.7% (inactive)

C[C@@H](CN1c2ccccc2Sc2ccccc21)N(C)C
outcome [7]: inactive
Potency [1]: 2 µM (active) and 316 nM (active)
outcome [8]: inactive
outcome [9]: inactive
outcome [10]: inactive
outcome [11]: inactive
outcome [12]: inactive

COc1c(Cl)ccc(Cl)c1C(=O)O
outcome [13]: inactive
outcome [14]: inactive
max response [15]: -7.82%
outcome [16]: inactive
outcome [17]: inactive
outcome [18]: inactive
outcome [19]: inactive
outcome [20]: inactive
